# Results published in PubChem BioAssay (NCATS).
# Values joined by “and” are separate entries in the source; they are usually repeats but may differ in a detail not shown here. Equal values may be shown once. Records with an inconclusive call do not appear. Where a call stands in place of a potency, no number is given. Active and inactive are the calls of the source. Unless noted, calls come from the whole dose curve; as a rule, active = well fitted curve in the direction sought with a large enough effect; inconclusive = small, poorly fitted or top-dose-only effect, or another doubt; inactive = no such curve, though single readings can be large; an effect the other way counts as inactive or inconclusive.
# How the values were obtained:
# [1] = P-glycoprotein substrates identified in KB-3-1 adenocarcinoma cell line, qHTS therapeutic library screen (AID 1346986); note: nearly all actives have a fitted effect of over 60% in size
# Procedure, shortened: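 72 h cell-killing screen, 500 cells/well, CellTiter-Glo luminescence. Paired lines KB-3-1/KB-8-5-11; P-gp dependence checked by tariquidar co-treatment and HEK-293 MDR-19 versus empty-vector cells.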
# [2] = qHTS Assay for Identifying Gametocytocidal Compounds (AID 743244); note: potency is the fitted concentration of half-maximal effect;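 for max response: actives lower the fluorescent signal which means gametocytes are killed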; conditions: P. falciparum 3D7 stage III-V gametocytes, alamarBlue, 72 h; max response: stronger effect = lower value
# Procedure, shortened: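 Late gametocytes (III–V), P. falciparum 3D7; 72 h drug, then 24 h alamarBlue; resazurin reduction read by fluorescence.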
# [3] = qHTS assay to identify small molecule inhibitors of chordoma cells - UCH-1 (AID 1259355); note: nearly all actives have a fitted effect of over 55% in size; note: potency is the fitted concentration of half-maximal effect
# Procedure, shortened: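 A 48hr growth-inhibition format: each drug tested at 15 concentrations together with added auranofin, camptothecin, doxorubicin, rubitecan and topotecan, with cell viability quantified as CellTiter-Glo luminescence.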
# [4] = qHTS assay to identify small molecule inhibitors of chordoma cells - UCH-2 (AID 1259356); note: potency is the fitted concentration of half-maximal effect
# [5] = qHTS profiling of the MIPE4 collection as inhibitors of Plasmodium falciparum (3D7) proliferation (AID 743344; call rule not given here); conditions: P. falciparum 3D7 in erythrocytes, SYBR Green DNA fluorescence, 72 h; at 28.5 µM (top of the series) unless noted
# Procedure, shortened: (§1)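 Parasite DNA was quantified by SYBR Green I fluorescence (ex 485, em 535 nm) after overnight lysis in saponin/Triton buffer at room temperature. Cultures at 0.3% parasitemia and 2.5% hematocrit were first exposed to compound for 72 h at 37 C; signals were normalised to artemisinin (0.29 uM) and vehicle wells.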
# [6] = qHTS profiling of the MIPE4 collection as inhibitors of Plasmodium falciparum (DD2) proliferation (AID 743345; call rule not given here); conditions: P. falciparum Dd2 in erythrocytes, SYBR Green DNA, 72 h; at 28.5 µM (top of the series) unless noted
# Procedure, shortened: as §1
# [7] = qHTS profiling of the MIPE4 collection as inhibitors of Plasmodium falciparum (DD2) proliferation (Rep 2) (AID 743346; call rule not given here); conditions: P. falciparum Dd2 in erythrocytes, SYBR Green DNA, 72 h; at 28.5 µM (top of the series) unless noted
# Text: Plasmodium falciparum is a virulent malarial parasite that kills 1-2 million people worldwide each year. Transmitted by mosquitoes, the sporozoite form of the parasite enters the blood stream to infect hepatocytes, where they become merozoites that infect red blood cells (erythrocytes). Within erythrocytes, merozoites begin a […] cycle of growth and division, after which the parasite is released to infect new red blood cells. Gametocytes, which form within erythrocytes as well, circulate in the bloodstream and are ingested by the mosquito, thereby completing the life cycle. To profile malarial isolates for differential chemical responses and to identify inhibitors of malarial growth, an assay that measures P. falciparum growth and replication within erythrocytes was employed. This assay uses a DNA binding fluorescent dye (SYBR Green) to detect parasite DNA following cell lysis. Because mature erythrocytes lack DNA, only Plasmodium-derived DNA is detected.
# The SYBR Green viability assay was adapted from a method described previously (Plouffe et al., 2008). For screening 3 ul culture medium was dispensed into 1536 well black clear bottom plates (Aurora Biotechnologies) using a Multidrop Combi (Thermo Fisher Scientific Inc.), 23 nL compounds in DMSO were added by a pin tool (Kalypsys), and 5 ul of erythrocytes infected with P. falciparum (0.3% parasitemia, 2.5% hematocrit final concentration) were added. The plates were incubated at 37 C in a humidified incubator in 5% CO2 for 72 h, and 2 ul lysis buffer (20 mM Tris HCl, 10 mM EDTA, 0.16% saponin, 1.6% triton X, 10X SYBR Green I supplied as 10,000X […] by Invitrogen) was added to each well. The plates were mixed for 25 sec with gentle shaking and incubated overnight at room temperature in the dark. The following morning, fluorescence intensity at 485(14) nm excitation and 535(25) nm emission wavelengths was measured on an EnVision (Perkin Elmer) plate reader. Plate reads were normalized relative to the control inhibitor (0.29 uM artemisinin) and vehicle (DMSO) wells present on each plate and then corrected by an algorithm using vehicle-only control plates at the beginning and end of the compound plate stack.
# [8] = qHTS profiling of the MIPE4 collection as inhibitors of Plasmodium falciparum (HB3) proliferation (AID 743347; call rule not given here); conditions: P. falciparum HB3 in erythrocytes, SYBR Green DNA, 72 h; at 28.5 µM (top of the series) unless noted
# Procedure, shortened: as §1
structure (smiles),measurement,setting,value
C/C1=C2N=C(/C=C3N=C(/C(C)=C4\[N-][C@@](C)([C@@H]5N=C1[C@](C)(CCC(=O)NCC(C)OP(=O)(O)O[C@H]1[C@@H](O)[C@@H](n6cnc7cc(C)c(C)cc76)O[C@@H]1CO)[C@H]5CC(N)=O)[C@@](C)(CC(N)=O)[C@@H]4CCC(N)=O)[C@@](C)(CC(N)=O)[C@@H]\3CCC(N)=O)C(C)(C)[C@@H]/2CCC(N)=O.CC(=O)O.[Co] (stereo not given in full),Potency,[1],inactive
CCC(=O)O[C@@H]1CC(=O)O[C@H](C)C/C=C/C=C/[C@H](O)[C@H](C)C[C@H](CC=O)[C@H](O[C@@H]2O[C@H](C)[C@@H](O[C@H]3C[C@@](C)(O)[C@@H](OC(=O)CC)[C@H](C)O3)[C@H](N(C)C)[C@H]2O)[C@H]1OC,max response,[2],4.15% (inactive)
same,Potency,[3],inactive
same,Potency,[4],inactive
CO[C@@H]1[C@@H](O[C@@H]2O[C@H](C)[C@@H](O[C@H]3C[C@@](C)(O)[C@@H](O)[C@H](C)O3)[C@H](N(C)C)[C@H]2O)[C@@H](CC=O)C[C@@H](C)[C@@H](O[C@@H]2CC[C@H](N(C)C)[C@@H](C)O2)/C=C/C=C/C[C@@H](C)OC(=O)C[C@H]1O,max response,[2],23.5% (inactive)
same,Potency,[3],inactive
same,Potency,[4],inactive
O=C(Nc1cccc(C(F)(F)F)c1)c1cc(Br)cc(Br)c1O,max response,[2],-2.44% (inactive)
same,Potency,[3],12.6 µM (active)
CC[C@H]1OC(=O)[C@H](C)[C@@H](O[C@H]2C[C@@](C)(OC)[C@@H](O)[C@H](C)O2)[C@H](C)[C@@H](O[C@@H]2O[C@H](C)C[C@H](N(C)C)[C@H]2O)[C@](C)(O)C[C@@H](C)/C(=N\OCOCCOC)[C@H](C)[C@@H](O)[C@]1(C)O,max response,[2],-7.41% (inactive) and 9.46% (inactive)
same,Potency,[3],inactive
same,Potency,[4],inactive
CC1(C)S[C@@H]2[C@H](NC(=O)C(C(=O)O)c3ccsc3)C(=O)N2[C@H]1C(=O)O (stereo not given in full),max response,[2],10.2% (inactive)
same,Potency,[3],inactive
same,Potency,[4],inactive
CC(C)(C)C1(O)CCN2CC3c4ccccc4CCc4cccc(c43)C2C1 (stereo not given),max response,[2],10.9% (inactive)
same,Potency,[3],inactive
same,Potency,[4],inactive
COc1ccc2c3c1O[C@H]1C[C@@H](O)C=C[C@@]31CCN(C)C2,Potency,[3],inactive
same,Potency,[1],inactive
C[C@@H]1[C@H](O)[C@@H](C)/C=C/C=C\C=C\C=C\C=C\C=C\C=C\[C@H](O[C@@H]2O[C@H](C)[C@@H](O)[C@H](N)[C@@H]2O)C[C@@H]2O[C@](O)(C[C@@H](O)C[C@@H](O)[C@H](O)CC[C@@H](O)C[C@@H](O)CC(=O)O[C@H]1C)C[C@H](O)[C@H]2C(=O)O (stereo in doubt),max response,[2],4.52% (inactive)
same,Potency,[3],inactive
same,Potency,[4],inactive
CC[N+](CC)(CC)CCC(O)(c1ccccc1)C1CCCCC1 (stereo not given),max response,[2],4.48% (inactive)
same,Potency,[3],inactive
same,Potency,[4],inactive
CCN(CC)Cc1cc(Nc2ccnc3cc(Cl)ccc23)ccc1O,"parasite growth, % of DMSO control",[5],4.69% [at 9.64 µM]
same,"parasite growth remaining, % of DMSO control (lower = more inhibition)",[6],9.46% [at 9.64 µM]
same,"parasite growth, % of control (lower = inhibition)",[7],11.1% [at 9.64 µM]
same,"growth, % of control",[8],3.47% [at 9.64 µM]
same,Potency,[3],inactive
same,Potency,[4],inactive
Nc1ncnc2c1ncn2[C@@H]1O[C@H](COP(=O)(O)OP(=O)(O)OP(=O)(O)O)[C@@H](O)[C@H]1O,max response,[2],-2.1% (inactive)
same,Potency,[3],inactive
same,Potency,[4],inactive
CCNC(=O)[C@@H]1CCCN1C(=O)[C@H](CCCN=C(N)N)NC(=O)[C@H](CC(C)C)NC(=O)[C@@H](Cc1c[nH]c2ccccc12)NC(=O)[C@H](Cc1ccc(O)cc1)NC(=O)[C@H](CO)NC(=O)[C@H](Cc1c[nH]c2ccccc12)NC(=O)[C@H](Cc1cnc[nH]1)NC(=O)[C@@H]1CCC(=O)N1,Potency,[2],6.31 µM (active)
same,Potency,[3],31.6 µM (active)
same,Potency,[4],18.3 µM (active)
CC1=C(/C=C/C(C)=C/C=C/C(C)=C/C=C/C=C(C)/C=C/C=C(C)/C=C/C2=C(C)C(=O)CCC2(C)C)C(C)(C)CCC1=O,max response,[2],6.31% (inactive)
same,Potency,[3],inactive
same,Potency,[4],inactive
CO[C@H]1C=CO[C@@]2(C)Oc3c(C)c(O)c4c(O)c(c(/C=N/N5CCN(C6CCCC6)CC5)c(O)c4c3C2=O)NC(=O)/C(C)=C\C=C[C@H](C)[C@H](O)[C@@H](C)[C@@H](O)[C@@H](C)[C@H](OC(C)=O)[C@@H]1C,Potency,[2],10 µM (active)
same,Potency,[3],inactive
same,Potency,[4],inactive
C#CCOc1ccc2c(C)cc(=O)oc2c1,max response,[2],7.39% (inactive)
same,Potency,[3],inactive
same,Potency,[4],inactive
CCC1OC(=O)C[C@@H](O)[C@H](C)[C@@H](O[C@@H]2O[C@H](C)C[C@H](N(C)C)[C@H]2O)[C@@H](CC=O)C[C@@H](C)C(=O)/C=C/[C@]2(C)OC2C1C (stereo not given in full),Potency,[2],10 µM (active)
same,Potency,[3],inactive
same,Potency,[4],inactive
